Results as given in PubChem BioAssay (Tox21).
Results filed as inconclusive are left out. Activity calls are given as the source filed them. The call rests on the fitted dose curve; in most records, active means well fitted curve in the direction sought with a large enough effect in the repeat runs; inconclusive means weak or mixed curves; inactive means no such curve, though single readings can be large; an effect the other way counts as inactive or inconclusive.

Legend:
[1] = qHTS RealTime-Glo MT Cell Viability Assay in HepG2 cells - 40 hour (AID 1224870); further: nearly all actives have a fitted effect of over 50% in size
Outline: (§1)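 HepG2 cells mixed with RealTime-Glo MT reagents (NanoLuc plus cell-permeant prosubstrate) were seeded at 600 cells/well, incubated 5 h at 37 C/5% CO2, then pinned with compounds in DMSO; nonlytic luminescence tracked viability during 40 h treatment.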

[2] = A CellTox Green Cytotoxicity Assay to monitor cytotoxicity in HEK293 cells - 40 hour (AID 1224871); further: nearly all actives have a fitted effect of over 45% in size
Outline: (§2)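 Seeding of HEK293 cells together with cytotoxicity dye preceded a 5 h incubation at 37 C/5% CO2. Test compounds in DMSO were then added and fluorescence monitored across 40 h.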

[3] = qHTS RealTime-Glo MT Cell Viability Assay in HEK293 cells - 16 hour (AID 1224872); further: nearly all actives have a fitted effect of over 50% in size; further: potency means the concentration at half of the fitted maximal effect
Outline: (§3)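 Luminescence generated by NanoLuc from substrate produced by living HEK293 cells served as the viability signal. Each value reflects the reading at its stated time point during continuous 40 h compound exposure at 37 C.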

[4] = qHTS RealTime-Glo MT Cell Viability Assay in HepG2 cells - 8 hour (AID 1224873); further: nearly all actives have a fitted effect of over 55% in size
Outline: as §1

[5] = qHTS RealTime-Glo MT Cell Viability Assay in HEK293 cells - 40 hour (AID 1224874); conditions: RealTime-Glo luminescence; max response: active compounds read low; further: nearly all actives have a fitted effect of over 50% in size; further: potency means the concentration at half of the fitted maximal effect
Outline: (§4)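 Tox21 screen in HEK293 using RealTime-Glo MT chemistry, with cells and reagent co-dispensed. Luminescence proportional to viable cell number was captured at intervals during 40 h compound exposure at 37 C.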

[6] = A CellTox Green Cytotoxicity Assay to monitor cytotoxicity in HEK293 cells - 24 hour (AID 1224875); further: series mostly up to about 77 µM; nearly all actives have a fitted effect of over 45% in size
Outline: as §2

[7] = A CellTox Green Cytotoxicity Assay to monitor cytotoxicity in HepG2 cells - 16 hour (AID 1224876); further: nearly all actives have a fitted effect of over 45% in size
Outline: (§5)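 Nonlytic assay: viable cells exclude the dye, so fluorescence scales with cell death. HepG2 at 600 cells/well, compounds added after 5 h, signal read across 40 h.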

[8] = qHTS RealTime-Glo MT Cell Viability Assay in HepG2 cells - 32 hour (AID 1224877); further: nearly all actives have a fitted effect of over 55% in size
Outline: (§6)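 Tox21 10K library screened in qHTS format on HepG2 cells carrying RealTime-Glo reagents. Compounds were added after a 5 h preincubation, and the luminescent signal from continuous culture was measured repeatedly during 40 h treatment.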

[9] = A CellTox Green Cytotoxicity Assay to monitor cytotoxicity in HepG2 cells - 24 hour (AID 1224878); further: nearly all actives have a fitted effect of over 45% in size
Outline: as §5

[10] = A CellTox Green Cytotoxicity Assay to monitor cytotoxicity in HepG2 cells - 40 hour (AID 1224879); further: nearly all actives have a fitted effect of over 40% in size; further: potency means the concentration at half of the fitted maximal effect
Outline: as §5

[11] = A CellTox Green Cytotoxicity Assay to monitor cytotoxicity in HEK293 cells - 32 hour (AID 1224881); further: nearly all actives have a fitted effect of over 40% in size
Outline: as §2

[12] = A CellTox Green Cytotoxicity Assay to monitor cytotoxicity in HepG2 cells - 0 hour (AID 1224882); further: nearly all actives have a fitted effect of over 35% in size
Outline: as §5

[13] = A CellTox Green Cytotoxicity Assay to monitor cytotoxicity in HepG2 cells - 32 hour (AID 1224883); further: nearly all actives have a fitted effect of over 50% in size
Outline: as §5

[14] = A CellTox Green Cytotoxicity Assay to monitor cytotoxicity in HEK293 cells - 8 hour (AID 1224884); further: nearly all actives have a fitted effect of over 35% in size
Outline: as §2

[15] = qHTS RealTime-Glo MT Cell Viability Assay in HepG2 cells - 16 hour (AID 1224885); further: nearly all actives have a fitted effect of over 50% in size
Outline: as §6

[16] = qHTS RealTime-Glo MT Cell Viability Assay in HEK293 cells - 24 hour (AID 1224886); further: nearly all actives have a fitted effect of over 50% in size; further: potency means the concentration at half of the fitted maximal effect
Outline: as §3

[17] = qHTS RealTime-Glo MT Cell Viability Assay in HEK293 cells - 8 hour (AID 1224887); further: nearly all actives have a fitted effect of over 50% in size; further: potency means the concentration at half of the fitted maximal effect
Outline: as §4

[18] = A CellTox Green Cytotoxicity Assay to monitor cytotoxicity in HEK293 cells - 16 hour (AID 1224888); further: nearly all actives have a fitted effect of over 35% in size
Outline: as §2

[19] = qHTS RealTime-Glo MT Cell Viability Assay in HepG2 cells - 0 hour (AID 1224889); further: nearly all actives have a fitted effect of over 50% in size
Outline: as §6

[20] = qHTS RealTime-Glo MT Cell Viability Assay in HEK293 cells - 0 hour (AID 1224880)
Outline: as §4
On the % scale 0 is the no-effect control and ±100 the full control effect.

Oc1ccc2c3c1O[C@H]1[C@@H](O)C=C[C@H]4[C@@H](C2)NCC[C@@]341
inactive: Potency [1] | Potency [2] | Potency [3] | outcome [4] | max response [5] -1.32% | Potency [6] | Potency [7] | Potency [8] | Potency [9] | Potency [10] | Potency [11] | outcome [12] | Potency [13] | Potency [14] | Potency [15] | Potency [16] | Potency [17] | Potency [18] | outcome [19]

CCN[C@@H](C)Cc1ccccc1
active: Potency [10] 0.154 µM
inactive: Potency [1] | Potency [2] | Potency [3] | outcome [4] | max response [5] -5.07% | Potency [6] | Potency [7] | Potency [9] | outcome [20] | Potency [11] | outcome [12] | Potency [13] | Potency [14] | Potency [15] | Potency [16] | Potency [17] | Potency [18] | outcome [19]

ClCCN1CCCC1
inactive: Potency [1] | Potency [2] | Potency [3] | outcome [4] | max response [5] 8.04% | Potency [6] | Potency [7] | Potency [8] | Potency [10] | outcome [20] | Potency [11] | outcome [12] | Potency [13] | Potency [14] | Potency [15] | Potency [16] | Potency [17] | Potency [18] | outcome [19]

CC(C)NCC(O)c1ccc([N+](=O)[O-])cc1 (stereo not given)
inactive: Potency [1] | Potency [2] | Potency [3] | outcome [4] | max response [5] 6.95% | Potency [6] | Potency [7] | Potency [8] | Potency [9] | Potency [10] | outcome [20] | Potency [14] | Potency [15] | Potency [16] | Potency [17] | Potency [18] | outcome [19]

CCOC(=O)COc1ccc(Cl)cc1Cl
inactive: Potency [1] | Potency [2] | Potency [3] | outcome [4] | max response [5] -3.04% | Potency [6] | Potency [7] | Potency [9] | Potency [10] | outcome [20] | Potency [11] | outcome [12] | Potency [14] | Potency [15] | Potency [16] | Potency [17] | Potency [18] | outcome [19]

C=C1C[C@@H]2[C@H](CC[C@]3(C)C(=O)CC[C@@H]23)[C@@]2(C)C=CC(=O)C=C12
inactive: Potency [1] | Potency [2] | Potency [3] | outcome [4] | max response [5] 0.138% | Potency [6] | Potency [7] | Potency [8] | Potency [10] | outcome [20] | Potency [14] | Potency [15] | Potency [16] | Potency [17] | Potency [18]

CC1=C2[C@H]3OC(=O)[C@@H](C)[C@@H]3CC[C@@]2(C)C=CC1=O
inactive: Potency [1] | Potency [2] | Potency [3] | outcome [4] | max response [5] 10.1% | Potency [6] | Potency [7] | Potency [9] | Potency [10] | outcome [20] | Potency [11] | outcome [12] | Potency [13] | Potency [14] | Potency [16] | Potency [17] | Potency [18] | outcome [19]

CNC(=O)Oc1cc(C)c(N(C)C)c(C)c1
inactive: Potency [1] | Potency [2] | Potency [3] | outcome [4] | max response [5] -10.9% | Potency [6] | Potency [7] | Potency [9] | Potency [10] | outcome [20] | Potency [11] | outcome [12] | Potency [13] | Potency [14] | Potency [15] | Potency [16] | Potency [17] | Potency [18] | outcome [19]

CC1N=C(N)OC1c1ccccc1 (stereo not given)
inactive: Potency [1] | Potency [2] | Potency [3] | outcome [4] | max response [5] -2.35% | Potency [6] | Potency [7] | Potency [9] | Potency [10] | outcome [20] | Potency [11] | outcome [12] | Potency [13] | Potency [14] | Potency [15] | Potency [16] | Potency [17] | Potency [18] | outcome [19]

CC(C)(N)Cc1ccc(Cl)cc1
inactive: Potency [1] | Potency [2] | Potency [3] | outcome [4] | max response [5] 6.61% | Potency [6] | Potency [7] | Potency [8] | Potency [10] | outcome [20] | Potency [11] | outcome [12] | Potency [14] | Potency [15] | Potency [16] | Potency [17] | Potency [18] | outcome [19]

O=C(NC(=O)c1c(F)cccc1F)Nc1cc(Cl)c(F)c(Cl)c1F
inactive: Potency [1] | Potency [2] | Potency [3] | outcome [4] | max response [5] -0.171% | Potency [6] | Potency [7] | Potency [8] | Potency [10] | outcome [20] | Potency [11] | outcome [12] | Potency [14] | Potency [15] | Potency [16] | Potency [17] | Potency [18] | outcome [19]

C[C@H](N)C(=O)c1ccccc1
inactive: Potency [1] | Potency [2] | Potency [3] | outcome [4] | max response [5] -10.2% | Potency [6] | Potency [7] | Potency [8] | Potency [9] | outcome [20] | outcome [12] | Potency [13] | Potency [14] | Potency [15] | Potency [16] | Potency [17] | Potency [18] | outcome [19]

CC[C@@H](CO)NC(=O)[C@@H]1C=C2c3cccc4[nH]cc(c34)C[C@H]2N(C)C1
inactive: Potency [1] | Potency [2] | Potency [3] | outcome [4] | max response [5] 1.11% | Potency [6] | Potency [7] | Potency [8] | Potency [10] | outcome [20] | Potency [11] | Potency [13] | Potency [14] | Potency [16] | Potency [17] | Potency [18] | outcome [19]

C[C@H]1CCCC(=O)CCC/C=C/c2cc(O)cc(O)c2C(=O)O1
active: Potency [3] 37.5 µM | Potency [5] 21.1 µM | Potency [16] 33.4 µM | Potency [17] 42.1 µM
inactive: Potency [1] | Potency [2] | outcome [4] | Potency [6] | Potency [7] | Potency [8] | Potency [9] | outcome [20] | outcome [12] | Potency [13] | Potency [14] | Potency [18] | outcome [19]

N#CN
inactive: Potency [1] | Potency [2] | Potency [3] | outcome [4] | max response [5] 4.8% | Potency [6] | Potency [7] | Potency [9] | Potency [10] | outcome [20] | Potency [11] | outcome [12] | Potency [13] | Potency [14] | Potency [15] | Potency [16] | Potency [17] | Potency [18] | outcome [19]
